Only some compounds are listed: those with a hit (about 1.2% of all), similar ones and a draw of the others.
TRPV1 ag = HTS Assay for Compounds that Act as Agonists of the Vanilloid Receptor 1; AID 540275, 2011; 320,000 tested, 0.19% active; TRPV1-expressing cells, Fluo-8 calcium influx, agonist mode; Transient receptor potential cation channel subfamily V member 1 (Homo sapiens), Q8NER1; activation, % at 8.33 µM; in the data active means activation above about 80%; inconclusive means between about 30% and that limit; further: 0% is about no effect
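Fluo-8 calcium influx in TRPV1-expressing cells, kinetic read (ex 480/em 520 nm). Compound added and read 3 min for agonist activity, followed by capsaicin at EC20 final and 2 min further read for enhancement.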
TRPV1 PAM = HTS Assay for Compounds that Act as Potentiators of the Vanilloid Receptor 1; Transient receptor potential cation channel subfamily V member 1 (Homo sapiens), Q8NER1; TRPV1-expressing cells, Fluo-8 calcium influx, capsaicin EC20 potentiation; potentiation, % at 8.33 µM; 320,000 tested, 0.02% active; in the data active means potentiation above about 80%; inconclusive means between about 30% and that limit; further: 0% is about no effect
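Fluo-8 calcium influx in TRPV1-expressing cells, kinetic read (ex 480/em 520 nm). Compound added and read 3 min for agonist activity, followed by capsaicin at EC20 final and 2 min further read for enhancement.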
KCNH2 3.1 inh = qHTS for Inhibitors of KCHN2 3.1: Mutant qHTS; AID 720553, 2013; activity change, % (tested at about 1.8 µM); U2OS KCNH2 3.1, thallium flux FluxOr; stronger effect = lower value; 340,000 tested, 0.95% active; Potassium voltage-gated channel subfamily H member 2, brain isoform KCNH2 3.1 (human);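 active means maximum activity change below -70%; inconclusive means maximum activity change from -70% to -50%; inactive means maximum activity change above -50%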;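 further: thallium influx rate constant from kinetic fluorescence after stimulation buffer; on the % scale 0 is the no-effect control and ±100 the full control effect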
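Normalized rate constant (relative to positive and negative DMSO controls) derived from a 2 min kinetic fluorescence read after stimulation; U2OS cells expressing the 3.1 isoform via virus at 1.77 x 10^8 /mL.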
KCNH2 WT inh = qHTS for Inhibitors of KCHN2 3.1: Wildtype qHTS | U2OS, BacMam KCNH2, thallium flux FluxOr; stronger effect = lower value | 340,000 tested, 0.37% active | Voltage-gated inwardly rectifying potassium channel KCNH2 (Homo sapiens), Q12809 | activity change, % at 1.84 µM;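 active means maximum activity change below -70%; inconclusive means maximum activity change between -70% and -50%; inactive means maximum activity change above -50%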; further: on the % scale 0 is the no-effect control and ±100 the full control effect
Target sequence (Q12809 whole entry, looked up): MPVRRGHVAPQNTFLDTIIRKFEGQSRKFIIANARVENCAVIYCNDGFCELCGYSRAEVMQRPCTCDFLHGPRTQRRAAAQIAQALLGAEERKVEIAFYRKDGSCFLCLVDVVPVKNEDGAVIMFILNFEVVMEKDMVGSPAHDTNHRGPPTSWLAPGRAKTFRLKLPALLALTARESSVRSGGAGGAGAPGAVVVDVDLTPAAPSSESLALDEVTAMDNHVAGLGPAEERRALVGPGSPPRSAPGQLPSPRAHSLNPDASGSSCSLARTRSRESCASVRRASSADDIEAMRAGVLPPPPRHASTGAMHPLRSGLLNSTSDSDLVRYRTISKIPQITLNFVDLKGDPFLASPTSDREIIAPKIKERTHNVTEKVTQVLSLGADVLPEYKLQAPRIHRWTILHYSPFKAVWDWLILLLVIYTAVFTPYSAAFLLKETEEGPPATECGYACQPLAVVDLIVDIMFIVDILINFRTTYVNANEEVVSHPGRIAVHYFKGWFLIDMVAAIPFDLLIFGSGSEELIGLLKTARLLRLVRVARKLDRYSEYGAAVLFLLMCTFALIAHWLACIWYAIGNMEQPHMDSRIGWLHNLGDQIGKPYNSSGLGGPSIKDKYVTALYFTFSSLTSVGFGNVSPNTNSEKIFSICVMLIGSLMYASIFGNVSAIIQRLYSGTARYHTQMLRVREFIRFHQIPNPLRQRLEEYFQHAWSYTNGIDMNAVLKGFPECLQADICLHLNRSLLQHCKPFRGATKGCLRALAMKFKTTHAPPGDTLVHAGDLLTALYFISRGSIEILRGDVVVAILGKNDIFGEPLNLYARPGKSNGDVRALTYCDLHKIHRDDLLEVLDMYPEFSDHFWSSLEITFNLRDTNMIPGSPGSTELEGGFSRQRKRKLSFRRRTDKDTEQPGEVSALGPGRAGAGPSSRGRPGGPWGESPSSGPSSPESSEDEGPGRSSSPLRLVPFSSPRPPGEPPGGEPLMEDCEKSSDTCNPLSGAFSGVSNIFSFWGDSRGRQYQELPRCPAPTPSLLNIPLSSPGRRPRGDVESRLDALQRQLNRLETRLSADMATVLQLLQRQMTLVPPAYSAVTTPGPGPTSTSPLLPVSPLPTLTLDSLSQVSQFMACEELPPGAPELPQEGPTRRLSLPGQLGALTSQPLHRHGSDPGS
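U2OS cells transduced with wild-type KCNH2 virus are loaded with FluxOr dye for 45 min, and thallium flux is measured in kinetic reads before and after stimulation buffer. Rate constants are normalized to DMSO controls.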
Active calls of the source: *; i = inactive; ? = inconclusive; . = not tested or not shown.

SMILES | TRPV1 ag | TRPV1 PAM | KCNH2 3.1 inh | KCNH2 WT inh
COc1ccc(N2CCN(C(=O)C(=O)c3cn(CC(=O)N4CCCC4)c4ccccc34)CC2)cc1 | . | . | 14 | 6
O=C(CC1CC2CCC1C2)N1CCN(S(=O)(=O)c2ccc(C(F)(F)F)cc2)CC1 (stereo unspecified) | . | . | ? | 28
Cc1cc(C)nc(NC(=O)/C=C/c2cccs2)c1 | 10 | -16 | -9 | 6
CCCCCC1CC(CC(=O)Nc2ccc([N+](=O)[O-])cc2)OC1=O (stereo unspecified) | 18 | -1 | -4 | 1
O=C(CN1C(=O)NC(c2ccccc2)(c2ccccc2)C1=O)N1CCN(c2ccccc2F)CC1 | -1 | 4 | -198* | 1
Cc1ccc(NC(=O)N2CCC(C(=O)c3ccc(F)cc3)CC2)cc1 | ? | 8 | 16 | 1
Cc1ccccc1NS(=O)(=O)c1ccc(OCC(=O)NCC2CCCO2)cc1 (stereo unspecified) | 1 | -2 | -184* | -172*
CC(C)Sc1nc2c(c(=O)[nH]c(=O)n2C)n1Cc1ccc(Cl)cc1 | 9 | 26 | 5 | 12
O=C(Nc1ccc(S(=O)(=O)N2CCCC2)cc1)C1CCN(S(=O)(=O)c2ccc(F)cc2)CC1 | ? | -18 | -106* | -2
CCCN1CCC(CCOc2ccccc2)(C(=O)OCC)CC1 | 5 | 1 | -21 | 20
C=CCn1c(SCCOc2ccc(OC)cc2)nnc1C(C)NC(=O)Cc1ccc(OC)cc1 (stereo unspecified) | -6 | 9 | -101* | 6
COc1ccc(N(Cc2cc3ccccc3[nH]c2=O)S(C)(=O)=O)cc1 | 3 | 0 | -29 | 0
CN(CC(=O)Nc1ccc(F)cc1)CC(=O)N(C)C1(C#N)CCCCC1 | 2 | 1 | -115* | 0
O=C(CN1CCN(c2ccc([N+](=O)[O-])cc2)CC1)c1ccccc1 | 1 | 29 | -8 | 1
CN(C)CCCNC(=O)/C(=C\C=C\c1ccccc1)NC(=O)c1ccc([N+](=O)[O-])cc1 | 1 | 2 | -99* | -72*
S=C(Cc1ccccc1)Nc1ccccc1 | . | . | -11 | -11
COc1ccc2[nH]c(=O)c(-c3nnn(-c4ccc(Cl)nc4)n3)cc2c1 | . | . | -99* | -2
Cc1nn(CC(=O)OCCOc2ccc(Br)cc2)c(C)c1[N+](=O)[O-] | 0 | 1 | -73* | -15
O=C(c1cccs1)N1CCN=C1SCc1ccccc1F | 21 | -25 | -3 | -19
Cc1nc2n(n1)C(O)c1cc([N+](=O)[O-])ccc1S2 (stereo unspecified) | 0 | 16 | . | .
O=C(CN1C(=O)C2C3C=CC(C3)C2C1=O)OCC(=O)c1ccc(Cl)c([N+](=O)[O-])c1 (stereo unspecified) | . | . | 3 | -9
CC(C)(C)OC(=O)[C@H](Cc1ccccc1)NC(=O)c1nc[nH]c1C(=O)N[C@@H](Cc1ccccc1)C(=O)OC(C)(C)C | 14 | ? | -70* | -5
O=C1CCCC2=C1C1O[C@](CCCCN3C(=O)c4ccccc4C3=O)(Cc3ccccc31)O2 | i | i | . | .
COc1ccc(O)c(-c2[nH]ncc2C(=O)c2cccc(C)c2)c1 | 4 | -7 | -109* | 26
CC(CCN1C(Nc2ccccc2)=NC[C@@H]1Cc1ccccc1)c1ccccc1 (stereo partly specified) | 16 | 17 | -82* | -2
SMILES | TRPV1 ag | TRPV1 PAM | KCNH2 3.1 inh | KCNH2 WT inh
CN(C)c1nc(Cl)nc(N(C#N)CCOc2ccccc2)n1 | 11 | 4 | -83* | -2
CC(=O)N1CCN(c2nc(CC(C)C)c3c(c2C#N)CCC3)CC1 | 93* | 21 | -5 | 2
C=CCn1c(SCc2cccnc2)nnc1-c1ccncc1 | -3 | 0 | -3 | 8
CC(C)C[C@H]1CN=C(Nc2ccccc2)N1CCC1CCCCC1 | 4 | 8 | ? | 4
Cc1nc2ccccc2cc1OCc1ccc(Cl)cc1 | 83* | -15 | -1 | 0
COc1ccc(CC(=O)OCC(=O)c2ccc[nH]2)cc1 | 0 | 2 | 13 | -284*
CN1CCN(c2ccc(NC(=O)c3ccc(-c4ccc(Br)cc4)o3)cc2)CC1 | 13 | -2 | -71* | 33
Cc1cnn(-c2cc(N/N=C/c3ccccc3Cl)ncn2)c1 | -1 | -14 | -7 | -247*
O=C(NCC1CCCO1)C(=O)N/N=C/c1ccc(O)c(Cl)c1 (stereo unspecified) | 1 | -11 | -38 | -225*
CCOc1ccc(NC(=O)CN2C(=O)CSC2=O)cc1 | 0 | 24 | -90* | -18
COc1cccc(CCNC(=O)c2ccc(C#N)cc2)c1 | ? | -17 | . | -2
O=C(Nc1ccc(F)cc1)c1ccc2snnc2c1 | 82* | -18 | -24 | -12
O=c1ccn([C@@H]2O[C@H](CNCC3=Cc4cc(O)ccc4OC3)[C@@H](O)[C@H]2O)c(=O)[nH]1 | . | . | 7 | -6
O=C(CSc1nnc2ccccn12)NNC(=O)c1ccc(Br)cc1 | -1 | -30 | 11 | 12
O=C(CNC(=O)/C(=C\c1ccccc1)NC(=O)c1ccc(Br)cc1)OCc1ccccc1 | -3 | 3 | ? | -42
CCOC(=O)Cc1nc2ccccc2n(CC#N)c1=O | -3 | 13 | 7 | -9
COC(=O)c1ccccc1NS(=O)(=O)c1c(C)noc1C | -1 | 11 | -109* | 5
N=C1/C(=C\c2coc3ccccc3c2=O)C(=O)N=C2SC(c3ccncc3)=NN12 | 91* | -18 | -19 | -3
CN1CCN(S(=O)(=O)c2cccc(C(=O)N(C)C(c3ccccc3)c3ccccc3)c2)CC1 | 13 | -24 | -75* | 11
CC(C)C(=O)Nc1nnc(SCC(=O)NCC2CCCO2)s1 (stereo unspecified) | -6 | 6 | -85* | -6
Cc1cccc(OCC(=O)Nc2nnc(S(=O)(=O)N3CCc4ccccc43)s2)c1 | -4 | 6 | . | .
COCCNC(=O)c1ccc(N2CC3CC(C2)c2cccc(=O)n2C3)c(NC(=O)c2ccc(F)cc2)c1 (stereo unspecified) | -7 | 12 | 11 | 2
COc1cc(C)ccc1OCC(=O)NC1CCCCCC1 | ? | -19 | -15 | 1
CCN1CCN(C2=CC3=CC(=C(C#N)C#N)CCC3CC2)CC1 (stereo unspecified) | 99* | -21 | -14 | -19
COc1ccc(C(=O)Oc2cc3c4c(c2)C(C)=CC(C)(C)N4C(=O)C3=O)cc1OC | -1 | -4 | -72* | 16
CCOc1ccc(C(=O)NC(=S)Nc2ccccc2N2CCC(C)CC2)cc1[N+](=O)[O-] | 2 | -1 | -24 | -9
Cc1ccc2nc(-c3cccc(Br)c3)cc(C(=O)NC3CC3)c2c1 | 12 | -1 | . | -23
